# Only some compounds are listed: those with a hit (about 0.51% of all), similar ones and a draw of the others.
# FMDV Renilla: shows antiviral activity in FMDV Renilla assay | FMDV replicon cells, Renilla luciferase signal | Potency, µM (highest dose often 57.5 µM), for the others: at the highest dose activity change, negative = inhibition, hits mostly inhibitors | actives 0.32% (n = 120,000); also: nearly all actives have a fitted effect of over 55% in size
# FMDV FLuc: FMDV antiviral activity by firefly signal; actives 0.23% (n = 120,000); Potency, µM (highest dose often 57.5 µM), for inactives: at the highest dose activity change, negative = inhibition, actives largely listed as inhibitors; AID 1745856; FMDV antiviral cell assay, firefly luciferase signal; also: nearly all actives have a fitted effect of over 60% in size
# Numbers without * were called inactive; ? = inconclusive; [ ] = remark or other dose. Calls follow the shape of the full dose curve. % is scaled to controls: 0 for no effect and ±100 for the full control effect; potency is read from the fitted curve at half-maximal effect.
SMILES,FMDV Renilla,FMDV FLuc
O=C1CSc2ccc(C(=O)Nc3ccccc3)cc2N1,5%,171%
COCCOc1ccc(C(=O)/C=C/c2cc(OC)c(OC)c(OC)c2)cc1,28µM*,?
Cn1c(=O)c2c(nc(Br)n2CC(=O)c2ccc(F)cc2)n(C)c1=O,-8%,9%
Cc1ccccc1NC(=O)c1sc2nc3c(cc2c1N)CN(Cc1ccccc1)CC3,?,4%
CC(=O)c1c(C)[nH]c(-c2csc(CC(=O)Nc3ccc(C)cc3C)n2)c1C,209%,0%
COc1cc(CNCc2ccco2)ccc1OCc1ccccc1C,2%,0%
COc1ccc(-c2noc(CCCC(=O)Nc3ccc(S(=O)(=O)N4CCCCCC4)cc3)n2)cc1,?,32µM*
COc1ccc(N2CCN(C(=O)CCc3c(C)nc4cc(-c5ccc(OC)cc5OC)nn4c3C)CC2)cc1,-15%,-20%
N#Cc1c(NC(=O)c2ccnn2C(F)F)sc2c1CCCC2,3.2µM*,?
CCc1nc2ncc(C#N)c(N)n2n1,-3%,-2%
N#Cc1cccnc1N1CCN(C(C(=O)O)c2c[nH]c3ccc(Br)cc23)CC1 (stereo unspecified),-3%,7%
O=C(c1cccs1)c1cn(CCOc2ccccc2F)c2ccccc12,7%,21%
CCCCCCCCCCCCCCCC[N+](C)(C)Cc1ccccc1,-14%,-26%
O=C(CSc1nncn1-c1ccccc1)Nc1cccc(S(=O)(=O)N2CCCCC2)c1,18%,15%
Cc1ccc(CCNC(=O)C(C)n2nc(C)c3c(C)n(-c4ccc(C)cc4)nc3c2=O)cc1 (stereo unspecified),13µM*,?
CC1OC(OC2CCC3(C=O)[C@H]4CCC5(C)C(C6=CC(=O)OC6)CCC5(O)[C@@H]4CCC3(O)C2)CC2OC(C)(C)OC12 (stereo partly specified),1.3µM*,1µM*
CCCOc1ccc(C2C3=C(CC(C)(C)CC3=O)Nc3cc4c(cc32)OCO4)cc1 (stereo unspecified),93%,-29%
O=c1[nH]cccc1NS(=O)(=O)c1ccc(Cl)c(C(F)(F)F)c1,35%,-1%
CC(=C/c1ccccc1)/C=C1/Cc2ccccc2C1=O,0%,112%
CCNc1nc(-c2ccc(S(=O)(=O)N3CCCCCC3)cc2)cs1,-13%,-9%
CCc1ccc2oc(C(=O)NCCc3ccc(OC)c(OC)c3)cc(=O)c2c1,?,35µM*
Cc1c(C)c2ccc(OCC(=O)NCCc3ccc(S(N)(=O)=O)cc3)cc2oc1=O,0%,3%
O=C1C(=C(c2ccccc2)c2ccccc2)C(Cl)C(Cl)(Cl)c2ccccc21 (stereo unspecified),11µM*,?
COc1cc(C2c3c(-c4cc(C)cc(C)c4O)n[nH]c3C(=O)N2Cc2cccnc2)ccc1O (stereo unspecified),22%,3%
CCCCNC(=O)/C=C/C(=O)Nc1cc(Cl)cc(Cl)c1,-8%,-8%
SMILES,FMDV Renilla,FMDV FLuc
COC(=O)c1ccc(Oc2c(C)oc3cc(OCc4ccc(F)cc4)ccc3c2=O)cc1,-4%,4%
CS(=O)(=O)N1CCc2cc(C(=O)Nc3ccc(C(F)(F)F)cc3)ccc21,32µM*,?
CC1=C(C(=O)Nc2ccccc2)C(c2ccc(C(C)(C)C)cc2)NC(=S)N1 (stereo unspecified),-8%,-15%
C(#CCN1CCN(CC#CCOCCOCc2ccccc2)CC1)COCCOCc1ccccc1,5µM*,4.5µM*
Cc1ccc(COc2ccccc2CNc2ncn[nH]2)cc1,-22%,0%
COc1ccc(CCNC(=O)c2cc(=O)c3ccccc3o2)cc1OC,-13%,-21%
CCc1nc2ccccc2c(C(=O)OCC(=O)NC(N)=O)c1C,8%,19%
COc1ccc(F)cc1C(=O)/C=C/c1cccc(C#N)c1,?,3.5µM*
CCS(=O)(=O)N1CCc2cc(C(=O)Nc3cccc(C(C)=O)c3)ccc21,9%,61%
CN(CC(=O)Nc1ccc(OC(F)(F)F)cc1)S(=O)(=O)c1ccc2c(c1)CCC(=O)N2,?,22µM*
CNc1ccc(OC(F)(F)F)cc1,6%,6%
CC1OC(OC2CCC3(C=O)[C@H]4CCC5(C)C(C6=CC(=O)OC6)CCC5(O)[C@@H]4CCC3(O)C2)CC(O)C1O (stereo partly specified),0.28µM*,?
CCN(CC)c1ccc(NC(=O)c2sc3nc4c(cc3c2N)CN(C)CC4)cc1,4%,23%
COc1ccc(S(=O)(=O)Nc2cc(OC(F)F)c(OC)cc2C(=O)O)cc1Br,2%,1%
CC1(C)CC(C)(O)N(CCc2ccccc2)C(=S)N1 (stereo unspecified),33%,0%
CC(C)c1ccc(NC(=S)NNC(=O)C(N)=O)cc1,7%,0%
C[C@H]1O[C@@H](O[C@H]2CC[C@@]3(C)[C@H](CC[C@@H]4[C@@H]3C[C@@H](O)[C@]3(C)[C@@H](C5=CC(=O)OC5)CC[C@]43O)C2)C[C@H](O)[C@@H]1O[C@H]1C[C@H](O)[C@H](O[C@H]2C[C@H](O)[C@H](O[C@@H]3O[C@H](CO)[C@@H](O)[C@H](O)[C@H]3O)[C@@H](C)O2)[C@@H](C)O1,-78%,-80%[11.5 µM]
CN(C)CCCN(Cc1cccc2ccccc12)Cc1cccc2ccccc12,-11%,-6%
O=C(Nc1nc(-c2cccc3ccccc23)cs1)c1cccs1,?,13µM*
Cc1[nH]c(SCC(=O)Nc2cccc(S(=O)(=O)N3CCCC3)c2)nc1Cc1ccccc1,-16%,14µM*
COc1ccc2c(C)c(CCC(=O)NCc3ccc(S(=O)(=O)N(C)C)cc3)c(=O)oc2c1,-16%,-6%
